{"source": "PubChem BioAssay (NCATS)", "note": "Values joined by “and” are separate entries in the source; they are usually repeats but may differ in a detail not shown here. Equal entries are not always repeated. Results filed as inconclusive are left out. Active and inactive are the calls of the source. Calls follow the shape of the dose curve; as a rule, active = well fitted curve in the direction sought with a large enough effect; inconclusive = small, poorly fitted or top-dose-only effect, or another doubt; inactive = no such curve, though single readings can be large or run the other way. Where a SMILES comes first, the peptide text is derived from it. Bridges are numbered along the chain shown (N, C = ends).", "data": [{"assay": "qHTS Assay for Identifying Gametocytocidal Compounds (AID 743244); also: potency is read from the fitted curve at half-maximal effect;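 as to max response: % is scaled to controls: 0 for no effect and ±100 for the full control effect; actives lower the fluorescent signal which means gametocytes are killed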", "settings": "P. falciparum 3D7 stage III-V gametocytes, alamarBlue, 72 h; max response: hits give low values", "outline": "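Compounds are pinned into medium, gametocytes (stage III–V, 3D7, 20,000 cells/well) added, and plates held 72 h at 37 °C in 5% CO2. AlamarBlue follows for 24 h before fluorescence reading.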", "values": [{"compound": "NCCCC[C@H](NC(=O)[C@@H]1CCCN1C(=O)[C@@H]1CSSC[C@H](NC(=O)CNC(=O)CNC(=O)CN)C(=O)N[C@@H](Cc2ccc(O)cc2)C(=O)N[C@@H](Cc2ccccc2)C(=O)N[C@@H](CCC(N)=O)C(=O)N[C@@H](CC(N)=O)C(=O)N1)C(=O)NCC(N)=O", "note": "(H-GGGCYFQNCPKG-NH2; disulfide 4-9)", "max response": "-2% (inactive)"}, {"compound": "O=C(O)[C@@H](O)[C@H](O)[C@H](O)[C@@H](O)C(=O)O", "note": "(tested in a mixture with another compound)", "max response": "5.9% (inactive)"}, {"compound": "CCCC(CCC)C(N)=O", "max response": "-4.93% (inactive)"}, {"compound": "COC(=O)C1=C(C)NC(C)=C(C(=O)O[C@H]2CCN(Cc3ccccc3)C2)[C@H]1c1cccc([N+](=O)[O-])c1", "max response": "22.4% (inactive)"}, {"compound": "CCCCCCCC(=O)CC[C@@H]1[C@@H](C/C=C\\CCCC(=O)OC(C)C)[C@@H](O)C[C@H]1O", "max response": "0.0052% (inactive)"}, {"compound": "NCCC(=O)[N-][C@@H](Cc1cnc[nH]1)C(=O)O.[Zn]", "max response": "14.2% (inactive)"}, {"compound": "CCCC1([C@H](O)C/C=C/[C@H]2[C@H](O)CC(=O)[C@@H]2CCCCCCC(=O)OC)CCC1", "max response": "2.12% (inactive)"}, {"compound": "CC1(C)S[C@@H]2[C@H](NC(=O)C(C(=O)Oc3ccc4c(c3)CCC4)c3ccccc3)C(=O)N2[C@H]1C(=O)O", "note": "(stereo partly specified)", "max response": "5.21% (inactive)"}, {"compound": "NNc1nnc(Cc2ccncc2)c2ccccc12", "max response": "1.86% (inactive)"}, {"compound": "Cc1c(O)cc2c(c1C)O[C@](C)(CCC[C@H](C)CCC[C@H](C)CCCC(C)C)CC2", "max response": "-0.611% (inactive)"}, {"compound": "O=C1O[C@@H]2[C@@H](O)[C@H](O)O[C@@H]2[C@H]1O", "max response": "3.86% (inactive)"}, {"compound": "Cc1cc(Nc2ccccc2C(=O)O)ccc1Cl", "max response": "-23.6% (inactive)"}, {"compound": "CCC(=O)OCC(=O)[C@@]1(OC(=O)CC)[C@@H](C)C[C@H]2[C@@H]3CCC4=CC(=O)C=C[C@]4(C)[C@@]3(Cl)[C@@H](O)C[C@@]21C", "max response": "0.406% (inactive)"}, {"compound": "CN1CCN(C2=Nc3ccccc3Cc3ccccc32)CC1", "max response": "2.36% (inactive)"}, {"compound": "CC(=O)OC[C@H]1O[C@@H](O[C@H]2[C@H](O)[C@@H](OC(=O)c3ccccc3C(=O)O)[C@H](O)O[C@@H]2COC(C)=O)[C@H](O)[C@@H](OC(=O)c2ccccc2C(=O)O)[C@@H]1O", "max response": "-3.61% (inactive)"}, {"compound": "CCCCCCCCCCCCCCCC(=O)OCCC1CCN(CCCN2c3ccccc3Sc3ccc(S(=O)(=O)N(C)C)cc32)CC1", "max response": "-11.1% (inactive)"}, {"compound": "O=C(Cn1c(=O)sc2ccc(Cl)cc21)N1CCN(CCO)CC1", "max response": "-8.47% (inactive)"}, {"compound": "CCC(=O)OCC(=O)[C@@]1(OC(=O)CC)[C@H](C)C[C@H]2[C@@H]3CCC4=CC(=O)C=C[C@]4(C)[C@@]3(F)[C@@H](O)C[C@@]21C", "max response": "-4.58% (inactive)"}, {"compound": "COc1ccc(CNCC(O)COc2ccc3[nH]c(=O)ccc3c2)cc1OC", "note": "(stereo unspecified)", "max response": "-1.67% (inactive)"}, {"compound": "CCCCC(=O)O", "max response": "-7.14% (inactive) and 15.8% (inactive)"}, {"compound": "COc1cc2[nH]c(C)c(CCN3CCN(c4ccccc4)CC3)c2cc1OC", "max response": "16.1% (inactive)"}, {"compound": "C/C(=C(\\CCOC(=O)c1ccccc1)SS/C(CCOC(=O)c1ccccc1)=C(/C)N(C=O)Cc1cnc(C)nc1N)N(C=O)Cc1cnc(C)nc1N", "max response": "9.71% (inactive)"}, {"compound": "CC(=O)N[C@@H](C=O)[C@H](O)[C@H](O)[C@@H](O)CO", "max response": "-5.02% (inactive) and 7.73% (inactive)"}, {"compound": "CC(C)(C)CC(=O)OCC(=O)[C@@]12OC(C)(C)O[C@@H]1C[C@H]1[C@@H]3CCC4=CC(=O)C=C[C@]4(C)[C@@]3(F)[C@@H](O)C[C@@]12C", "max response": "-15% (inactive)"}, {"compound": "CCCCCCCCCCCCCCCC(=O)OC/C=C(C)/C=C/C=C(C)/C=C/C1=C(C)CCCC1(C)C", "max response": "-4.83% (inactive)"}, {"compound": "CS(=O)(=O)OCCCNCCCOS(C)(=O)=O", "max response": "-15.1% (inactive)"}, {"compound": "CC(=O)[C@@]1(O)CC[C@H]2[C@@H]3C=C(Cl)C4=CC(=O)CC[C@]4(C)[C@H]3CC[C@@]21C", "max response": "-4.61% (inactive)"}, {"compound": "O=C(OCCO)c1ccccc1O", "max response": "18.8% (inactive)"}, {"compound": "Cc1cc(-n2c(=O)[nH]c(=O)n(C)c2=O)ccc1Oc1ccc(S(=O)(=O)C(F)(F)F)cc1", "max response": "-1.23% (inactive)"}, {"compound": "C[C@]12CC[C@@H]3c4ccc(OS(=O)(=O)O)cc4CC[C@H]3[C@@H]1CCC2=O", "max response": "-15.6% (inactive)"}, {"compound": "CCN(CC)c1ccc(C(=C2C=CC(=[N+](CC)CC)C=C2)c2ccccc2)cc1", "Potency": "11.2 µM (active)"}]}]}
